# From ChEMBL document CHEMBL4888484, “Replenishing the malaria drug discovery pipeline: Screening and hit evaluation of the MMV Hit Generation Library 1 (HGL1) against asexual blood stage Plasmodium falciparum ,using a nano luciferase reporter read-out” (2022)
# About 540 (0.36%) of roughly 150,000 compounds showed an effect of 50% or more. Many of the other results were omitted from the sample, so strong results are more common in it than they were.
# System: Plasmodium falciparum
# Test: Primary screen in NF54 nanoGlo assay, in single point, at 2uM, 72h; a lower Z score goes with more inhibition
# Type: functional, Erythrocyte
# Settings: timepoint 72 hour
SMILES,% Inhibition [%],Z score
O=c1[nH]c2cc(Br)c(S(=O)(=O)Nc3cccnc3)cc2[nH]1,3,-0.54
CCOC(=O)N1CC[C@H](NC2(c3cc(F)ccc3F)CC2)C1,-9,1.36
CN1CCC(N(CCc2ccccc2)C(=O)c2cccc3cnccc23)CC1,-4,0.65
CCC1=Nc2ccccc2N=C(NC(=O)CN2CCN(C)CC2)[C@H]1c1ccccc1,-6,0.93
CN(C[C@H](O)C(F)(F)F)C(=O)c1ccc(C#N)cn1,-15,1.32
CC1=C(C(=O)Nc2ccccc2)[C@H](c2ccc(Cl)cc2)c2c(n(C)c(=O)n(C)c2=O)N1,-3,0.36
Cc1nc(-c2c(C)c(C)nn(C)c2=O)sc1C(=O)NC[C@H](C)N1CCc2ccccc21,31,-3.46
CCC1=C(c2ccc(C)cc2)S(=O)(=O)N=C1N1CCC(C(=O)NCCCc2ccccc2)CC1,-9,1.6
COc1ccc(C(=O)C[n+]2cc(-c3cccc(Br)c3)n(C)c2N)cc1,3,-0.43
CN(CC1(CO)CCCC1)C(=O)CN1CCCCC1,-8,1.48
O=C(NCC(O)c1ccccc1Cl)C1CCCN1 (stereo unspecified),1,-0.1
c1ccc2oc(-c3nc(C4CC4)n[nH]3)cc2c1,-12,1.37
OCCN(CCO)C[C@H](O)COc1c(Br)cc(Br)cc1Br,-7,1.05
Cc1cc(=O)[nH]c(-n2nc(C3CC3)cc2NC(=O)C(c2ccccc2)c2ccccc2)n1,86,-11.5
CCc1cccc(Nc2nc3ccncc3n(C(C)C)c2=O)c1,1,-0.13
COc1ccc(F)c(-c2cc(N)nc(N(C)C)n2)c1,-15,2.16
Cc1cc(C(=O)N2CCc3cc4ccc3[C@@H]2c2cccc(c2)OCCCNC(=O)c2cc(ccc2O)O4)n(C)n1,-11,1.41
Cc1cc(C(=O)N2CCC[C@H](C(=O)c3ccc4c5c(cccc35)CC4)C2)nc(N)n1,-4,0.45
CCN1CCN(C(=O)c2cnc(-c3ccc(F)cc3)nc2N(C)C)CC1,3,-0.5
C[C@H](O)CN1CCN(Cc2cn3ccccc3c2C#N)CC1,-13,2.38
Cc1cc([C@H](Nc2ccccn2)c2ccccc2)c(NC(=O)c2ccccc2)s1,31,-0.7
CC(C)[C@H]1CN(C)CCN1Cc1ccc2cc(O)ccc2c1,-17,2.23
Nc1ncnc(NCCc2ccccc2)n1,2,-0.24
Cc1ccc(-c2csc(-c3nc(-c4ccccc4)cs3)n2)c(C)c1,10,-1.13
CCOc1ccc(CN2CCC[C@@](F)(C(=O)N3CCOCC3)C2)cc1OC,-11,0.93

SMILES,% Inhibition [%],Z score
CS(=O)(=O)N1CCN(S(=O)(=O)N2CCN(c3ccccc3Cl)CC2)CC1,5,-0.74
O=C(Nc1[nH]c(=O)ncc1F)c1cc(F)c(F)cc1Br,91,-7.85
O=C(NCc1ccco1)Nc1nccs1,1,-0.2
Cc1noc2ncnc(N3CCC4(CC3)CC(=O)N(Cc3ccccc3)C4)c12,-6,0.71
c1cc(N2CC[C@]3(CCOC3)C2)c2sccc2n1,-10,1.52
Cc1cc(C(=O)Nc2cccc(C(F)(F)F)c2)cc2c1N(C)S(=O)(=O)c1ccccc1-2,-3,0.47
CC(=O)c1cc(-c2cc(O)cc(CC[C@H]3CCCCN3)c2)ccc1O,78,-7.86
COc1cccc(-c2nc(C)c(C(=O)NCc3nnc4ccccn34)s2)c1,-3,0.36
Cc1cc(C)c(CNC(=O)c2cnn(C)c2C)c(=O)[nH]1,-9,1.13
Brc1ccc(-c2nc(Cn3ccnn3)co2)cc1,-11,1.68
CCn1cnc2c(N3CCC[C@H](CC(C)(C)C(N)=O)C3)ncnc21,8,-1.51
O=C(Nc1nc(C(=O)N2CCN(c3ncccn3)CC2)co1)c1ccsc1,-2,0.31
Clc1ccc(COc2ccc(Br)cc2CNc2ccc(-c3nc4ccccc4o3)cc2)c(Cl)c1,-39,4.57
Cc1ccc(C(=O)C[n+]2cc(-c3ccc(Br)cc3)n(C)c2N)cc1,38,2.56
CC(C)(C)OC(=O)N1CCC1CN1CCCC(c2nnc(N)o2)C1 (stereo unspecified),32,-3.65
O=C(COc1ccccc1Cl)Nc1ccc(C2(c3ccc(NC(=O)COc4ccccc4Cl)cc3)c3ccccc3-c3ccccc32)cc1,38,-1.02
N[C@H]1COc2ccc(Br)cc2C1=O,73,0.56
CC(C)c1nnc(C2CCN(C(=O)c3c[nH]c4ccccc34)CC2)o1,11,-1.46
O=C(OCC(F)(F)F)N1CCOCC1,1,-0.08
Cc1n[nH]c2c1CN(Cc1[nH]cc(C)c(=O)c1C)CC2,-8,1
CCN1CCN(C2CCN(c3ncc(F)c(OC)n3)CC2)CC1,51,-7.32
CCN(CCn1cccn1)Cc1cncn1C1CC1,-7,1.49
COc1cc(C(=O)Nc2[nH]c(=O)ncc2F)ccc1Cl,76,-11.96
O=C(NCc1cccnc1)c1coc(CN(Cc2ccccc2)Cc2ccccc2C(F)(F)F)n1,0,0.02
Cc1ccc(-c2cccc(C(=O)NCC3CCOCC3)c2)c(C)n1,-2,0.22

SMILES,% Inhibition [%],Z score
CCc1ccc(/C=C/c2c[nH]c3ccccc23)[n+](CC)c1,93,-8.52
O=C(Nc1ccc2c(c1)OCCCO2)c1ccco1,29,-3.9
Cc1ccc(S(=O)(=O)Nc2c(S(=O)(=O)c3ccccc3)c3nc4ccccc4nc3n2CCc2ccccc2)cc1,86,-14.39
CCn1nc(-n2cnnc2)c(NS(=O)(=O)c2ccc(C)cc2)c1C,-9,1.53
Cc1noc(CNC(=O)c2ccc3[nH]c(=O)[nH]c3c2)n1,-7,1.3
COc1cccc(OC2CN(C[C@H]3COc4ccccc4O3)C2)c1,3,-0.59
COc1cc2cc(NC(C)=N)nc(C)c2cc1OC,15,-1.95
COc1c2c(cc3c1[C@@H](C#CCOc1ccccc1)[N+](C)(C)CC3)OCO2,64,-13.6
O=C(Cn1nnc2ccccc21)N(Cc1cccnc1)C1(C(=O)Nc2ccc3c(c2)OCO3)CCCC1,5,-0.59
C[C@@H](NC(=O)c1ccco1)c1ccccc1,0,0.04
COCCN(CCOC)C[C@H](O)Cn1c(-c2ccccc2)c(-c2ccccc2)c2cc(C)ccc21,0,0.06
Cc1ccn(C2CCN(C(=O)C(C)(C)c3c[nH]cn3)CC2)n1,-6,1.19
Cc1ccc(NC(=O)Cn2ccc3ccc(-c4nnc(C)o4)cc32)cc1,-3,0.31
Cc1cc(C)c(C(=O)NCC#C[C@@H]2CCCCO2)c(C)n1,-23,2.49
COc1cccc(C(=O)N2CCN(C(=O)Cn3cc(Cl)cn3)CC2)c1,-4,0.42
Cc1cc(N2CCC(C)CC2)nc2ccc(NC(=O)c3cccnc3)cc12,18,-2.1
O=C(CCC(=O)c1ccc2c(c1)OCCCO2)NCc1ccccc1,-7,1.26
Cn1ncc(Cl)c1C(=O)NCc1cccnc1Oc1ccc(F)c(F)c1,-3,0.62
Cc1ccc(C(=O)Nc2cc3c4c(c2)C2CCCC2CN4CC2CCCC32)cc1 (stereo unspecified),57,-4.94
CCC(=O)N(Cc1cccc(F)c1)c1ccc(CC(=O)NCCN2CCCC2)cc1,-2,0.24
O=C(c1cnn(Cc2ccccc2)c1)N1CCC[C@@H]1CO,5,-0.66
O=C(NCCc1ccc(Cl)cc1)c1ccc(Cn2c(=O)[nH]c3ccccc3c2=O)cc1,-9,1.68
Cc1n[nH]c(C)c1CCCN(C)C(=O)c1cn2cccnc2n1,4,-0.72
